Measurements: PubChem BioAssay
Activity calls are given as the source filed them.

How the values were obtained:
[1] = small molecules captured by biotinylated probe aFSTL3 – biochemical, small-molecule microarray, fluorescence 635/667, stem cell growth factor project, primary screen (AID 1064); settings: higher = more signal;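 also: measures binding of the biotinylated anti-FSTL3 antibody to printed compounds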
[2] = binders from COS7 lysate, DM2A8 probe, primary screen, torsin A project, cell lysate, small-molecule microarray, fluorescence 635/667 (AID 1065); settings: higher = more signal, COS7 lysate expressing mutant human TOR1A
[3] = small molecules captured by biotinylated probe aFGF2 – biochemical, small-molecule microarray, fluorescence 635/667, stem cell growth factor project, primary screen (AID 1067); settings: higher = more signal;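 also: measures binding of biotinylated aFGF2 protein to printed compounds on slides; z-score merges feature fluorescence and signal-to-noise across triplicate slides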
[4] = small molecules captured by biotinylated probe aFGF10 – biochemical, small-molecule microarray, fluorescence 635/667, stem cell growth factor project, primary screen (AID 1071); settings: higher = more signal;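 also: score merges 667 nm spot intensity and signal to noise from triplicate slides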
[5] = biological target: Neurogenic locus notch homolog protein 2 (Homo sapiens) (UniProt Q04721); assay: small molecules binding Notch2 protein – biochemical, small-molecule microarray, 635 nm fluorescence, stem cell growth factors, primary screen (AID 1073); settings: higher = more signal
[6] = biological target: Pro-neuregulin-1, membrane-bound isoform (Homo sapiens) (UniProt Q02297); assay: small molecules binding neuregulin-1 protein – biochemical, small-molecule microarray, fluorescence 635/667, psychiatric disease protein project, primary screen (AID 1075); settings: NRG1 binding, 635 nm fluorescence, higher = more signal;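 also: score combines 667 nm spot fluorescence with signal to noise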
[7] = test system: Neuregulin-1 EGF-like domain; assay: small molecules binding NRG1 EGF domain – biochemical, small-molecule microarray, 635 nm fluorescence, primary screen (AID 1081); settings: higher = more signal;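 also: binding of the protein to compounds printed on small-molecule microarray slides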
[8] = FRG1 expression reporter modulators in myotubes – cell-based, C2C12 myotubes, firefly/Renilla luciferase, luminescence, FRG1 inhibition for FSHD, primary screen (AID 1084); settings: FRG1 promoter luciferase, higher = more signal, called active from +8 up or from −8 down
[9] = small molecules captured by biotinylated probe aFST – biochemical, small-molecule microarray, fluorescence 635/667, stem cell growth factor project, primary screen (AID 1086); settings: higher = more signal;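 also: score merges 667 nm fluorescence with signal-to-noise of each printed compound spot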
[10] = binders of probe aHhip on microarray, primary screen, stem cell growth factor project, biochemical, small-molecule microarray, fluorescence 635/667 (AID 1087); settings: higher = more signal;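 also: score merges spot fluorescence at 667nm with spot signal to noise ratio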
[11] = test system: PRMT1 (protein arginine N-methyltransferase 1); assay: small molecules binding arginine methyltransferase PRMT1 – biochemical, small-molecule microarray, 635 nm fluorescence, primary screen (AID 1088); settings: higher = more signal;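 also: binding of Prmt1 protein to compounds spotted on small-molecule microarray slides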
[12] = growth effects on S. cerevisiae YJM789 – YJM789 clinical isolate, OD600, 24 h, basal, primary screen (AID 1089); settings: higher = more signal, called active from +8 up or from −8 down;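 also: growth of clinical yeast isolate S. cerevisiae YJM 789 seeded 1000 cells per well; test concentration not given here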
[13] = S. pombe growth modifiers, basal conditions – strain 972, OD600, 24 h, no modulator, primary screen (AID 1090);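 also: basal condition with compound alone and no growth modifier present; test concentration not given here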; settings: S. pombe 972 growth, higher = more signal, called active from +8 up or from −8 down
[14] = budding yeast growth modifiers under rapamycin – strain BY4716, OD600, 96 h, primary screen (AID 1091); also: test concentration not given here; settings: S. cerevisiae BY4716 + rapamycin, higher = more signal, called active from +8 up or from −8 down
[15] = biological target: Torsin-1A-interacting protein 2 (Homo sapiens) (UniProt Q8NFQ8); assay: small molecules binding lysate-expressed LULL1 – cell lysate, human LULL1 lysate, 635/667 nm fluorescence, primary screen (AID 1092); settings: small-molecule microarray, hLULL1 lysate binding, 635 nm fluorescence; higher = more signal;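 also: probe is lysate of COS7 cells overexpressing human LULL1; score merges per-feature 667 nm fluorescence with signal-to-noise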
[16] = optical density change of DRC41 E. coli – strain DRC41, OD650, 24 h, E. coli filamentation project, primary screen (AID 1093);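 also: MC1000 strain lacking acrAB efflux and sulA so SOS filamentation is blocked; test concentration not given here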; settings: E. coli DRC41 growth, higher = more signal, called active from +8 up or from −8 down
[17] = probe aLefty2 binding to arrayed compounds – biochemical, biotinylated probe, 635/667 nm fluorescence, primary screen (AID 1094); settings: small-molecule microarray, higher = more signal;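 also: score merges spot fluorescence near 667 nm with spot signal-to-noise ratio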
[18] = test system: Noggin (protein binding on small-molecule microarray); assay: small molecules binding Noggin protein – biochemical, 635/667 nm fluorescence, primary screen (AID 1095); settings: 635 nm fluorescence, higher = more signal;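 also: score merges 667 nm feature fluorescence with signal to noise over triplicate slides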
[19] = biological target: Neurogenic locus notch homolog protein 3 (Homo sapiens) (UniProt Q9UM47); assay: small molecules binding NOTCH3 protein – biochemical, 635/667 nm fluorescence, primary screen (AID 1096); settings: small-molecule microarray, 635 nm fluorescence, higher = more signal
[20] = probe aEGFR binding to arrayed compounds – biochemical, biotinylated probe, 635/667 nm fluorescence, primary screen (AID 1097); settings: small-molecule microarray, higher = more signal;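 also: probe is a biotinylated anti-EGFR antibody binding compounds printed on slides; score combines fluorescence near 667 nm and signal to noise of each spot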

Sequence of Neurogenic locus notch homolog protein 2 (Homo sapiens) (Q04721 whole entry, looked up, canonical isoform): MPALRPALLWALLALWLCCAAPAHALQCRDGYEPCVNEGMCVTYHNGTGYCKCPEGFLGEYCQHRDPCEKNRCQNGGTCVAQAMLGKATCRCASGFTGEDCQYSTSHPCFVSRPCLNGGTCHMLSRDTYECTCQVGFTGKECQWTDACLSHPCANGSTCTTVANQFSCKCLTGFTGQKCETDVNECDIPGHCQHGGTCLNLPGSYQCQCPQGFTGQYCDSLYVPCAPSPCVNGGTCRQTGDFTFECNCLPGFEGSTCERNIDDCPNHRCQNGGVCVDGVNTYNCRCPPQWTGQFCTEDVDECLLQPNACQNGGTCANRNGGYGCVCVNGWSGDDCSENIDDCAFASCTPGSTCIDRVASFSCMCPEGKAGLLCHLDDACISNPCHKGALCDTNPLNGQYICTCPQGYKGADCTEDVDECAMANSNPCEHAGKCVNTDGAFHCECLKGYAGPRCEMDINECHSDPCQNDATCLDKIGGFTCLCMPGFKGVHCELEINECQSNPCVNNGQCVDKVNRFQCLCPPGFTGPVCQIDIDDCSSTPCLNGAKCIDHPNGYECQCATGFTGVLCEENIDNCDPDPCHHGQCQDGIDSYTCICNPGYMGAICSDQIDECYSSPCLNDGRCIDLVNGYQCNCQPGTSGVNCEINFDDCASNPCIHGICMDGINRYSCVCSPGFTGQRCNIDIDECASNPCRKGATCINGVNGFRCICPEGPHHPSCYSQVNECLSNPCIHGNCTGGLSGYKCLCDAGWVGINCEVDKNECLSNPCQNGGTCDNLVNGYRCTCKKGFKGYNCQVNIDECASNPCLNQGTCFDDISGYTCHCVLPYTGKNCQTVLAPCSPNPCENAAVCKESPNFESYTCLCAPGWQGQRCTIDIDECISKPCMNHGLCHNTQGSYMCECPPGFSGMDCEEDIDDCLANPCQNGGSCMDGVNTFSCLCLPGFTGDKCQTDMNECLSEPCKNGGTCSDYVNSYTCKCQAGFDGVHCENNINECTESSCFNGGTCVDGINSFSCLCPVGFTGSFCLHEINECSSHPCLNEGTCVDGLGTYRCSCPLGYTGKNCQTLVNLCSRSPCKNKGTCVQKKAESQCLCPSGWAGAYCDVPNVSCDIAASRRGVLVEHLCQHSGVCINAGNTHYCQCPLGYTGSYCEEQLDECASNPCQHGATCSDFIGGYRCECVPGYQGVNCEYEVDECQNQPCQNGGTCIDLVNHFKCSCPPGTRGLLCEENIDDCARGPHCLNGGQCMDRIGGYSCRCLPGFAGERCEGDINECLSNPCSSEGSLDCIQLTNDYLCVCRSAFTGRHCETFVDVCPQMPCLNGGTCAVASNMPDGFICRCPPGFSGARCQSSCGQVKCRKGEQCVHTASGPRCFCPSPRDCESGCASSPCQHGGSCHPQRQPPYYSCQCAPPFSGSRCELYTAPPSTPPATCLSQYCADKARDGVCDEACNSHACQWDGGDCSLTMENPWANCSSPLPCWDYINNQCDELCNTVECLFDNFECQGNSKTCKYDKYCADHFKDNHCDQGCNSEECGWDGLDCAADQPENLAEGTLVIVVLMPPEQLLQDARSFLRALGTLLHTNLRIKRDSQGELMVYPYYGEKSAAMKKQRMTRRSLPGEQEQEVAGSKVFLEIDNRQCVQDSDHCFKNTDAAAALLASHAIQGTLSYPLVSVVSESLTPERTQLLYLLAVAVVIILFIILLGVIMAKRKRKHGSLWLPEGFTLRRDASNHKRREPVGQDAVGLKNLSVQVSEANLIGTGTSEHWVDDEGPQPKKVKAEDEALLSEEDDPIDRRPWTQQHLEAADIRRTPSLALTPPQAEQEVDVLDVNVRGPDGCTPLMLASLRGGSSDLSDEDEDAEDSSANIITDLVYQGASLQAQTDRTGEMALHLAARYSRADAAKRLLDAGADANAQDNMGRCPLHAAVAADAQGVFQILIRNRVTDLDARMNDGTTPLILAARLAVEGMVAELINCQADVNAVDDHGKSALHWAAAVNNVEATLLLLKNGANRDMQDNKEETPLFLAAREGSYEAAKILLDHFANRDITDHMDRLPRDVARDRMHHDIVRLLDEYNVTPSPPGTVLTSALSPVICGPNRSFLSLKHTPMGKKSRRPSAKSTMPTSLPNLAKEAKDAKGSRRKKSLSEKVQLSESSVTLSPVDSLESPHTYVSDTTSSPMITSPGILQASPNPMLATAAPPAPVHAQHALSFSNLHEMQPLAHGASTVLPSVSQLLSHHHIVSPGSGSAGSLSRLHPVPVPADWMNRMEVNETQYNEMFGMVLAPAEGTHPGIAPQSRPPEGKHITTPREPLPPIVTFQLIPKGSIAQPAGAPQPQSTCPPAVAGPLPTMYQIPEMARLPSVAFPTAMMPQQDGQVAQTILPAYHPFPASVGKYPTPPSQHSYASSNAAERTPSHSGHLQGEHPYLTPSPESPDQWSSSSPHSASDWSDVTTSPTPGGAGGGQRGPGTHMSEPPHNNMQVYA
Sequence of Pro-neuregulin-1, membrane-bound isoform (Homo sapiens) (Q02297 whole entry, looked up, the tested form may be a part, canonical isoform): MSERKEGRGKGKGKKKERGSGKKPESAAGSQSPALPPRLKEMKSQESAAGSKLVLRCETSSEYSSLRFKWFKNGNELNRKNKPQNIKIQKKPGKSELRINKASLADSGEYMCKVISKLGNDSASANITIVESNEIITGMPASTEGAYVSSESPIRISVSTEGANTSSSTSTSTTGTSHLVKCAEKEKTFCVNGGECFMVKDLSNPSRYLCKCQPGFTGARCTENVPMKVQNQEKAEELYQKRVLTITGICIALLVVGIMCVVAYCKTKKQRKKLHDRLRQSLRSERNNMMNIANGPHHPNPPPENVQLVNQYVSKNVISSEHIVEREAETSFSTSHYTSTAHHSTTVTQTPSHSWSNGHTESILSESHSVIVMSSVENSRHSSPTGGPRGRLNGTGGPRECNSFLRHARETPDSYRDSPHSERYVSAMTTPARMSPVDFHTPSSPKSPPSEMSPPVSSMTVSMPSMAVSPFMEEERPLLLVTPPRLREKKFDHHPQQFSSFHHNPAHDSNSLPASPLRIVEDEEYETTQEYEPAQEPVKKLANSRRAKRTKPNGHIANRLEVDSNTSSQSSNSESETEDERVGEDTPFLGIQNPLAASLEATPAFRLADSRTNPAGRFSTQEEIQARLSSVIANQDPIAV
Sequence of Torsin-1A-interacting protein 2 (Homo sapiens) (Q8NFQ8 whole entry, looked up): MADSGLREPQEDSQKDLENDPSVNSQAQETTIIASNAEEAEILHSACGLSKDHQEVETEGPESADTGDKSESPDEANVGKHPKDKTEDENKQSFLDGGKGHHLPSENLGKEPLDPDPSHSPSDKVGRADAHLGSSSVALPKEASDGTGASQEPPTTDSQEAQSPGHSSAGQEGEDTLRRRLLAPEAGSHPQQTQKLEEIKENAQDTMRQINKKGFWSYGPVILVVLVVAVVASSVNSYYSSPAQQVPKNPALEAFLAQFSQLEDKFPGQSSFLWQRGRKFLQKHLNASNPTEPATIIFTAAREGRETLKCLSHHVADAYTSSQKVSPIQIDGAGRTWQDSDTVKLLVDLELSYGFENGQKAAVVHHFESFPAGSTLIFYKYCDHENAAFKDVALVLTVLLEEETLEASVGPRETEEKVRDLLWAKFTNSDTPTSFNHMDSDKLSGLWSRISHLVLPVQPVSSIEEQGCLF

C[N+](C)(C)CCCC[C@@H]1NC(=O)[C@@H]2C[C@H](C(=O)NCCCCCNC(=O)CS)[C@H](c3cccc(OCCO)c3)N2C1=O
composite z-score [1]: -0.129 | composite z-score [2]: 0.5 | composite z-score [3]: 0.0402 | composite z-score [4]: 0.294 | composite z-score [5]: 0.151 | composite z-score [6]: 0.634 | composite z-score [7]: 1.21 | z-score [8]: -0.669 (inactive) | composite z-score [9]: -0.0763 | composite z-score [10]: 0.138 | composite z-score [11]: 0.749 | z-score [12]: 0.539 (inactive) | z-score [13]: -0.879 (inactive) | z-score [14]: 0.378 (inactive) | composite z-score [15]: 0.743 | z-score [16]: 0.906 (inactive) | composite z-score [17]: 0.115 | composite z-score [18]: 0.505 | composite z-score [19]: -0.296 | composite z-score [20]: 0.0338

O=C1O[C@H](c2ccccc2)[C@H](c2ccccc2)N2[C@H]1[C@@H](C(=O)N1CCCCCCC1)[C@]1(C(=O)Nc3ccccc31)[C@H]2c1ccc(O)cc1
composite z-score [1]: 4.2 | composite z-score [2]: 2.71 | composite z-score [3]: 1.1 | composite z-score [4]: 1.61 | composite z-score [5]: 1.83 | composite z-score [6]: 2.55 | composite z-score [7]: 1.37 | z-score [8]: 0.168 (inactive) | composite z-score [9]: 3.92 | composite z-score [10]: 4.73 | composite z-score [11]: 1.55 | z-score [12]: 0.532 (inactive) | z-score [13]: 0.556 (inactive) | z-score [14]: 0.874 (inactive) | composite z-score [15]: 4.82 | z-score [16]: 0.248 (inactive) | composite z-score [17]: 2.02 | composite z-score [18]: 2.26 | composite z-score [19]: 1.01 | composite z-score [20]: 1.5

COC(=O)C(CC#Cc1ccc2c(c1)[C@]1(C(=O)N2)[C@H](C(=O)N2CCc3cc(OC)c(OC)cc3C2)[C@H]2C(=O)O[C@H](c3ccccc3)[C@H](c3ccccc3)N2[C@@H]1c1ccc(OCCO)cc1)C(=O)OC
composite z-score [1]: -0.295 | composite z-score [2]: 1.53 | composite z-score [3]: -0.145 | composite z-score [4]: 0.945 | composite z-score [5]: 1.54 | composite z-score [6]: 1.75 | composite z-score [7]: 1.31 | z-score [8]: 0.732 (inactive) | composite z-score [9]: 0.672 | composite z-score [10]: 0.0373 | composite z-score [11]: 1.55 | z-score [12]: 3.22 (inactive) | z-score [13]: 1.63 (inactive) | z-score [14]: 5.29 (inactive) | composite z-score [15]: 2.82 | z-score [16]: 0.37 (inactive) | composite z-score [17]: 0.128 | composite z-score [18]: 1.3 | composite z-score [19]: 1.07 | composite z-score [20]: 0.174

O=C(C=C(CC(O)c1cccc(Cl)c1)OCCF)OCCF (stereo not given)
composite z-score [1]: 0.876 | composite z-score [2]: -0.824 | composite z-score [3]: -0.154 | composite z-score [4]: -0.694 | composite z-score [5]: -1.02 | composite z-score [6]: -0.0066 | composite z-score [7]: -0.19 | z-score [8]: -4.54 (inactive) | composite z-score [9]: 0.0462 | composite z-score [10]: 0.0596 | composite z-score [11]: -1.87 | z-score [12]: -2.44 (inactive) | z-score [13]: 0.291 (inactive) | z-score [14]: -0.582 (inactive) | composite z-score [15]: 0.0714 | z-score [16]: -0.106 (inactive) | composite z-score [17]: -0.166 | composite z-score [18]: -1.22 | composite z-score [19]: -1.11 | composite z-score [20]: -0.128

COCCCNC(=O)[C@@H]1c2ccccc2C(=O)N(c2ccc(C)cn2)[C@H]1c1ccc(CO)cc1
composite z-score [1]: 1.02 | composite z-score [2]: -1.72 | composite z-score [3]: -0.294 | composite z-score [4]: -0.286 | composite z-score [5]: -1.58 | composite z-score [6]: 0.825 | composite z-score [7]: -0.54 | z-score [8]: 0.183 (inactive) | composite z-score [9]: -0.939 | composite z-score [10]: -0.233 | composite z-score [11]: -0.0842 | z-score [12]: 0.331 (inactive) | z-score [13]: -1.18 (inactive) | z-score [14]: -0.19 (inactive) | composite z-score [15]: 0.674 | z-score [16]: -2.29 (inactive) | composite z-score [17]: 0.0748 | composite z-score [18]: -1.73 | composite z-score [19]: -0.502 | composite z-score [20]: -0.379

O=C1CSC(c2cccc([N+](=O)[O-])c2)N1c1ccccc1 (stereo not given)
composite z-score [1]: 0.315 | composite z-score [2]: -0.0123 | composite z-score [3]: -0.0161 | composite z-score [4]: 0.508 | composite z-score [5]: 0.839 | composite z-score [6]: 0.146 | composite z-score [7]: 0.979 | z-score [8]: -0.239 (inactive) | composite z-score [9]: -0.0692 | composite z-score [10]: -0.0994 | composite z-score [11]: 0.0447 | z-score [12]: -0.0876 (inactive) | z-score [13]: 0.616 (inactive) | z-score [14]: 1.09 (inactive) | composite z-score [15]: 0.517 | z-score [16]: 0.666 (inactive) | composite z-score [17]: -0.0163 | composite z-score [18]: 0.36 | composite z-score [19]: 0.201 | composite z-score [20]: 0.0093

CC(C)[Si](C#C[Si](C(C)C)(C(C)C)C(C)C)(O[C@H](C)c1cn(Cc2cccc(Cl)c2)nn1)C(C)C
composite z-score [1]: -0.333 | composite z-score [2]: -0.0681 | composite z-score [3]: -0.123 | composite z-score [4]: 0.316 | composite z-score [5]: 0.496 | composite z-score [6]: 0.528 | composite z-score [7]: 0.94 | z-score [8]: -1.14 (inactive) | composite z-score [9]: 0.323 | composite z-score [10]: -0.0994 | composite z-score [11]: 1.36 | z-score [12]: 0.487 (inactive) | z-score [13]: 0.115 (inactive) | z-score [14]: -0.318 (inactive) | composite z-score [15]: 1.04 | z-score [16]: 2.18 (inactive) | composite z-score [17]: -0.148 | composite z-score [18]: 0.52 | composite z-score [19]: 0.902 | composite z-score [20]: 0.0192

C=C[C@H](C)[C@H](OC(=O)Nc1ccc(SC)cc1)c1ccc(O)c2ccccc12
composite z-score [1]: -0.0571 | composite z-score [2]: -0.0235 | composite z-score [3]: 0.0243 | composite z-score [4]: -0.624 | composite z-score [5]: -0.718 | composite z-score [6]: 0.583 | composite z-score [7]: 1.05 | z-score [8]: 2.77 (inactive) | composite z-score [9]: -0.744 | composite z-score [10]: -0.268 | composite z-score [11]: 0.214 | z-score [12]: -21.7 (active) | z-score [13]: -20.8 (active) | z-score [14]: -2.22 (inactive) | composite z-score [15]: 0.803 | z-score [16]: 0.949 (inactive) | composite z-score [17]: -0.125 | composite z-score [18]: 0.174 | composite z-score [19]: -0.673 | composite z-score [20]: -0.305

NC(=O)[C@H]1[C@@H]2C(=O)O[C@@H](c3ccccc3)[C@@H](c3ccccc3)N2[C@@H](c2ccc(O)cc2)[C@]12C(=O)Nc1ccc(C#CC3(O)CCCCCC3)cc12
composite z-score [1]: 0.0918 | composite z-score [2]: 0.417 | composite z-score [3]: -0.0454 | composite z-score [4]: 0.607 | composite z-score [5]: 1.35 | composite z-score [6]: 1.5 | composite z-score [7]: 1.35 | z-score [8]: -1.46 (inactive) | composite z-score [9]: 0.617 | composite z-score [10]: 0.233 | composite z-score [11]: 1.53 | z-score [12]: 0.46 (inactive) | z-score [13]: -1.09 (inactive) | z-score [14]: 1.33 (inactive) | composite z-score [15]: 3.22 | z-score [16]: 0.568 (inactive) | composite z-score [17]: 0.0441 | composite z-score [18]: 1.2 | composite z-score [19]: 1.03 | composite z-score [20]: 0.0955

COCCOC(=O)N1C(=O)[C@@]2(c3cc(C#CCC(C(=O)OC)C(=O)OC)ccc31)[C@H](c1ccc(OCCO)cc1)N1[C@H](c3ccccc3)[C@H](c3ccccc3)OC(=O)[C@H]1[C@@H]2C(N)=O
composite z-score [1]: -0.564 | composite z-score [2]: -0.461 | composite z-score [3]: -0.116 | composite z-score [4]: 0.245 | composite z-score [5]: 1.15 | composite z-score [6]: 0.928 | composite z-score [7]: 1.22 | z-score [8]: -0.441 (inactive) | composite z-score [9]: 0.78 | composite z-score [10]: 0.35 | composite z-score [11]: 1.51 | z-score [12]: 1.47 (inactive) | z-score [13]: 0.561 (inactive) | z-score [14]: 4.48 (inactive) | composite z-score [15]: 3.22 | z-score [16]: 0.237 (inactive) | composite z-score [17]: 0.011 | composite z-score [18]: 0.543 | composite z-score [19]: 1.13 | composite z-score [20]: -0.0238
